{
  "source": "paper PMC8384837",
  "about": "“Expanding the binding specificity for RNA recognition by a PUF domain”",
  "assay_in_all_cases": "yeast three-hybrid, YBZ-1, SC-Leu-His + 0.5 mM 3-AT, 4 days",
  "conditions_in_all_cases": "tags: N-Gal4 AD-HA kept; label: inside an RPR1-promoter hybrid RNA with tandem MS2 sites; ssRNA",
  "key": {"PUM1 PUF domain R2-LWF": {"target": "PUM1 PUF domain R2-LWF (Homo sapiens, UniProt Q14671 828-1176, N899L;Y900W;Q903F)", "outline": "(§1)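 The interaction score is the log change in variant frequency from input to selection. Scores were computed in log2 with a pseudocount of 1 for absent variants, using Illumina sequencing of PCR-amplified repeat regions. The input came from four days on SC-Leu and the selection from four days on SC-Leu-His + 0.5 mM 3-AT. The cells were strain YBZ-1 (LexA–MS2 coat fusion, HIS3 reporter) co-expressing Pumilio-1 PUF domain libraries and matching RNA elements from a centromeric plasmid.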"}, "PUM1 PUF domain R1-KPC": {"target": "PUM1 PUF domain R1-KPC (Homo sapiens, UniProt Q14671 828-1176, S863K;R864P;Q867C)", "outline": "as §1"}, "PUM1 PUF domain R1-LRR": {"target": "PUM1 PUF domain R1-LRR (Homo sapiens, UniProt Q14671 828-1176, S863L;Q867R)", "outline": "as §1"}, "PUM1 PUF domain R1-RCL": {"target": "PUM1 PUF domain R1-RCL (Homo sapiens, UniProt Q14671 828-1176, S863R;R864C;Q867L)", "outline": "as §1"}, "PUM1 PUF domain R1-SVR": {"target": "PUM1 PUF domain R1-SVR (Homo sapiens, UniProt Q14671 828-1176, R864V;Q867R)", "outline": "as §1"}, "PUM1 PUF domain R3-VRI": {"target": "PUM1 PUF domain R3-VRI (Homo sapiens, UniProt Q14671 828-1176, C935V;Q939I)", "outline": "as §1"}, "PUM1 PUF domain R3-LWS": {"target": "PUM1 PUF domain R3-LWS (Homo sapiens, UniProt Q14671 828-1176, C935L;R936W;Q939S)", "outline": "as §1"}, "PUM1 PUF domain R4-HNS": {"target": "PUM1 PUF domain R4-HNS (Homo sapiens, UniProt Q14671 828-1176, N971H;H972N;Q975S)", "outline": "as §1"}, "PUM1 PUF domain R4-RLF": {"target": "PUM1 PUF domain R4-RLF (Homo sapiens, UniProt Q14671 828-1176, N971R;H972L;Q975F)", "outline": "as §1"}, "PUM1 PUF domain R4-GFW": {"target": "PUM1 PUF domain R4-GFW (Homo sapiens, UniProt Q14671 828-1176, N971G;H972F;Q975W)", "outline": "as §1"}, "PUM1 PUF domain R4-SPM": {"target": "PUM1 PUF domain R4-SPM (Homo sapiens, UniProt Q14671 828-1176, N971S;H972P;Q975M)", "outline": "as §1"}, "PUM1 PUF domain R5-QLS": {"target": "PUM1 PUF domain R5-QLS (Homo sapiens, UniProt Q14671 828-1176, C1007Q;R1008L;Q1011S)", "outline": "as §1"}, "PUM1 PUF domain R4-RMT": {"target": "PUM1 PUF domain R4-RMT (Homo sapiens, UniProt Q14671 828-1176, N971R;H972M;Q975T)", "outline": "as §1"}, "PUM1 PUF domain R6-RWC": {"target": "T1, PUM1 PUF domain R6-RWC (Homo sapiens, UniProt Q14671 828-1176, N1043R;Y1044W;Q1047C)", "T1 sequence": "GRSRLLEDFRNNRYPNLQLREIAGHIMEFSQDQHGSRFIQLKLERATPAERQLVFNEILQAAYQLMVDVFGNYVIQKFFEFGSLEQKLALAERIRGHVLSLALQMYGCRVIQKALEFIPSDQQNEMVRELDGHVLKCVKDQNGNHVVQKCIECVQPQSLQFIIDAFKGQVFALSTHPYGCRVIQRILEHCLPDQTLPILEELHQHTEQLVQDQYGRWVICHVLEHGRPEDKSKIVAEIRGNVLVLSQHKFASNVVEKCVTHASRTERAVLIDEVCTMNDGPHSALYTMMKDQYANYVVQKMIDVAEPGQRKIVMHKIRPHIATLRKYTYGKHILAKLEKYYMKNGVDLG", "outline": "as §1"}, "PUM1 PUF domain R4-LHQ": {"target": "PUM1 PUF domain R4-LHQ (Homo sapiens, UniProt Q14671 828-1176, N971L)", "outline": "as §1"}, "PUM1 PUF domain R4-FGR": {"target": "PUM1 PUF domain R4-FGR (Homo sapiens, UniProt Q14671 828-1176, N971F;H972G;Q975R)", "outline": "as §1"}},
  "data": [
    {"sequence": "GGCUAGAACUAGUGGAUCCCCCGGCGCCCGGCGGCUCGAGCCCGGGUAAGUGUAAACAGUCUGCAUGCCGCCGGGCGCCAUGCCUGCAGGUCGACUCUAGAAAACAUG", "values": [
      {"measurement": "binding signal", "setting": "PUM1 PUF domain R2-LWF", "value": "1.17 log2 enrichment (interaction score)"}
    ]},
    {"sequence": "GGCUAGAACUAGUGGAUCCCCCGGCGCCCGGCGGCUCGAGCCCGGGUAAGUGUAAAUUGUCUGCAUGCCGCCGGGCGCCAUGCCUGCAGGUCGACUCUAGAAAACAUG", "values": [
      {"measurement": "binding signal", "setting": "PUM1 PUF domain R1-KPC", "value": "4.34 log2 enrichment (interaction score)"},
      {"measurement": "binding signal", "setting": "PUM1 PUF domain R1-LRR", "value": "2.97 log2 enrichment (interaction score)"}
    ]},
    {"sequence": "GGCUAGAACUAGUGGAUCCCCCGGCGCCCGGCGGCUCGAGCCCGGGUAAGUGUAAAUCGUCUGCAUGCCGCCGGGCGCCAUGCCUGCAGGUCGACUCUAGAAAACAUG", "values": [
      {"measurement": "binding signal", "setting": "PUM1 PUF domain R1-RCL", "value": "3.05 log2 enrichment (interaction score)"},
      {"measurement": "binding signal", "setting": "PUM1 PUF domain R1-LRR", "value": "2.97 log2 enrichment (interaction score)"},
      {"measurement": "binding signal", "setting": "PUM1 PUF domain R1-SVR", "value": "3.35 log2 enrichment (interaction score)"}
    ]},
    {"sequence": "GGCUAGAACUAGUGGAUCCCCCGGCGCCCGGCGGCUCGAGCCCGGGUAAGUGUAAUUAGUCUGCAUGCCGCCGGGCGCCAUGCCUGCAGGUCGACUCUAGAAAACAUG", "values": [
      {"measurement": "binding signal", "setting": "PUM1 PUF domain R3-VRI", "value": "0.57 log2 enrichment (interaction score)"},
      {"measurement": "binding signal", "setting": "PUM1 PUF domain R3-LWS", "value": "4.58 log2 enrichment (interaction score)"}
    ]},
    {"sequence": "GGCUAGAACUAGUGGAUCCCCCGGCGCCCGGCGGCUCGAGCCCGGGUAAGUGUAAAUAGUCUGCAUGCCGCCGGGCGCCAUGCCUGCAGGUCGACUCUAGAAAACAUG", "values": [
      {"measurement": "binding signal", "setting": "PUM1 PUF domain R4-HNS", "value": "1.42 log2 enrichment (interaction score)"},
      {"measurement": "binding signal", "setting": "PUM1 PUF domain R3-VRI", "value": "4.31 log2 enrichment (interaction score)"},
      {"measurement": "binding signal", "setting": "PUM1 PUF domain R4-RLF", "value": "4.74 log2 enrichment (interaction score)"},
      {"measurement": "binding signal", "setting": "PUM1 PUF domain R3-LWS", "value": "4.31 log2 enrichment (interaction score)"},
      {"measurement": "binding signal", "setting": "PUM1 PUF domain R4-GFW", "value": "4.78 log2 enrichment (interaction score)"},
      {"measurement": "binding signal", "setting": "PUM1 PUF domain R4-SPM", "value": "3.49 log2 enrichment (interaction score)"},
      {"measurement": "binding signal", "setting": "PUM1 PUF domain R5-QLS", "value": "0.83 log2 enrichment (interaction score)"},
      {"measurement": "binding signal", "setting": "PUM1 PUF domain R4-RMT", "value": "3.47 log2 enrichment (interaction score)"},
      {"measurement": "binding signal", "setting": "PUM1 PUF domain R6-RWC", "value": "4.89 log2 enrichment (interaction score)"}
    ]},
    {"sequence": "GGCUAGAACUAGUGGAUCCCCCGGCGCCCGGCGGCUCGAGCCCGGGUAAGUGUAUAUAGUCUGCAUGCCGCCGGGCGCCAUGCCUGCAGGUCGACUCUAGAAAACAUG", "values": [
      {"measurement": "binding signal", "setting": "PUM1 PUF domain R4-LHQ", "value": "6.92 log2 enrichment (interaction score)"},
      {"measurement": "binding signal", "setting": "PUM1 PUF domain R4-HNS", "value": "4.08 log2 enrichment (interaction score)"},
      {"measurement": "binding signal", "setting": "PUM1 PUF domain R4-GFW", "value": "4.86 log2 enrichment (interaction score)"},
      {"measurement": "binding signal", "setting": "PUM1 PUF domain R4-FGR", "value": "2.32 log2 enrichment (interaction score)"},
      {"measurement": "binding signal", "setting": "PUM1 PUF domain R4-SPM", "value": "3.22 log2 enrichment (interaction score)"}
    ]},
    {"sequence": "GGCUAGAACUAGUGGAUCCCCCGGCGCCCGGCGGCUCGAGCCCGGGUAAGUGUAAAAAGUCUGCAUGCCGCCGGGCGCCAUGCCUGCAGGUCGACUCUAGAAAACAUG", "values": [
      {"measurement": "binding signal", "setting": "PUM1 PUF domain R2-LWF", "value": "6.96 log2 enrichment (interaction score)"}
    ]}
  ]
}
